Hits are enriched below; roughly 5.9% of the tested compounds scored in any of these assays.
GLP1R cytotox: cytotoxic in the GLP-1 receptor inverse agonist counter-screen; HEK293 cAMP-luciferase reporter cells, luminescence, 24 h; Potency, µM (titrated, usually from 38.3 µM), actives largely listed as inhibitors; 410,000 tested, 0.13% active;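 also: loss of luciferase light is scored as toxicity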
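Step one: seed cells (200 cells/uL, DMEM with 10% Nu serum, 1% pen-strep). Step two: 12-hour incubation at 37 deg C. Step three: pin 23 nL compound, incubate 24 hr. Step four: add luciferase reagent, read luminescence 12 min later.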
GLP1R inv ag: acts as inverse agonist at human GLP-1 receptor; P43220; HEK293 GLP-1R CRE-luciferase, luminescence, 24 h; GLP-1R form is constitutively active; Potency, µM (titrated, usually from 38.3 µM), actives largely listed as inhibitors; 410,000 tested, 1.6% active; AID 624417; also: nearly all actives have a fitted effect of over 55% in size
Target sequence (P43220 whole entry, looked up): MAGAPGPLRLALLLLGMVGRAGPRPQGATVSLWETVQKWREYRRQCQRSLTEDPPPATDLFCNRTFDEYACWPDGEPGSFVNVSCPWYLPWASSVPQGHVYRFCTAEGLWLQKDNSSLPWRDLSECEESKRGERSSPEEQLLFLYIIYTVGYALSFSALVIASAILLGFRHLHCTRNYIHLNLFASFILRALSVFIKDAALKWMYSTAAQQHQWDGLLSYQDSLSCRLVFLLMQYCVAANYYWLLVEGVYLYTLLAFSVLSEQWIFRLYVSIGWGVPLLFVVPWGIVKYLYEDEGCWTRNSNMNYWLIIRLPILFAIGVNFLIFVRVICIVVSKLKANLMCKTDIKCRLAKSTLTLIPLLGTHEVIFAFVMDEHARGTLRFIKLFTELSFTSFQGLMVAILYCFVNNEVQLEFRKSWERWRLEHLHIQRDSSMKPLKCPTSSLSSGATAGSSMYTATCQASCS
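HEK293 cells stably co-expressing a cAMP-responsive luciferase reporter and constitutively active GLP-1R were seeded, incubated 12 h, then exposed to compounds for 24 h at 37 C. Luminescence was read 12 min after detection reagent; inverse agonists lower signal.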
RORgamma inh: ROR gamma (mouse) transcription inhibition; Drosophila S2 Gal4-RORgamma UAS-luciferase reporter, 20 h; 310,000 tested, 5.4% active; Potency, µM (top dose mostly 53.6 µM), actives largely listed as inhibitors; P51450; also: nearly all actives have a fitted effect of over 60% in size
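Luminescence from a UAS-regulated Photinus luciferase reporter in stably transfected Drosophila Schneider cells is measured; decreased signal marks ROR gamma inhibition. Fusion expression is induced by 700 uM copper sulfate for 20 hr.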
VP16 counter: Gal4-VP16 reporter inhibition counter-screen | Potency, µM (series often up to 53.6 µM), most hits filed as inhibitors | Drosophila S2 Gal4-VP16 UAS-luciferase, luminescence, 20 h | 310,000 tested, 3.5% active;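 also: Gal4-VP16 expression switched on by copper sulfate through the metallothionein promoter; nearly all actives have a fitted effect of over 50% in size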
GLP-1R agonist: agonists of human GLP-1 receptor; P43220; HEK293 GLP-1R CRE-luciferase, luminescence, 4-6 h; cells express a hypersensitive GLP-1R form; Potency, µM (top dose mostly 45.6 µM), hits mostly activators; 380,000 tested, 0.007% active
Each line names hits and unclear results; the compound was inactive in the other large screens. Calls follow the shape of the dose curve; as a rule, active = well fitted curve in the direction sought with a large enough effect; inconclusive = small, poorly fitted or top-dose-only effect, or another doubt; inactive = no such curve, though single readings can be large; an effect the other way counts as inactive or inconclusive.

Cc1ccc(S(=O)(=O)N2c3cc(C)ccc3OCC2C(C)(C)C)cc1 (configuration not stated)	GLP1R cytotox inconclusive, GLP1R inv ag 5.01µM
OCCN1CCN(CCC=C2c3ccccc3Sc3ccc(Cl)cc32)CC1	VP16 counter inconclusive (no result: GLP1R cytotox, GLP1R inv ag)
NC(Cc1ccc(C(F)(F)F)cc1)c1csc(NC(=O)Nc2ccccc2Oc2ccccc2)n1 (configuration not stated)	GLP1R cytotox 11µM, GLP1R inv ag inconclusive (no result: RORgamma inh, VP16 counter)
COC(=O)c1ccccc1NC(=S)NC(NC(=O)c1ccccc1[N+](=O)[O-])C(Cl)(Cl)Cl (configuration not stated)	RORgamma inh 13µM, VP16 counter inconclusive
O=C(Nc1cc(Oc2ccc(Cl)cc2)cc([N+](=O)[O-])c1)c1ccco1	GLP1R inv ag inconclusive, RORgamma inh inconclusive, VP16 counter 7.9µM
CC1=NOC2(C1)N(C)c1ccccc1C2(C)C (configuration not stated)	none
N#Cc1ccc2c(c1)C[C@]1(CCCCN3C(=O)c4ccccc4C3=O)Oc3c(c(=O)oc4ccccc34)C2O1	none (no result: GLP1R cytotox, GLP1R inv ag, GLP-1R agonist)
COc1ccc(/C=N/Nc2cc(C)nc3ccccc23)cc1	GLP1R inv ag inconclusive, RORgamma inh inconclusive, VP16 counter inconclusive
CCOc1ccccc1CNC(=O)CCc1cn(C)c2ccccc12	GLP1R inv ag 7.1µM
COCCn1c(=O)c(-c2cn(C)c3ccccc23)nc2cnc(Oc3cccc(Cl)c3)nc21	none (no result: GLP1R cytotox, GLP1R inv ag, GLP-1R agonist)
Cc1ccc2c(CNC3CCC(C)CC3)c(C(=O)O)n(Cc3cccc(F)c3)c2c1 (configuration not stated)	none (no result: RORgamma inh, VP16 counter, GLP-1R agonist)
Clc1ccc(OCCOCCN2CCc3ccccc3C2)c(Cl)c1	GLP1R cytotox inconclusive, GLP1R inv ag 11.2µM, VP16 counter inconclusive
Cc1cc(N2CCCCC2)nc2ccc(NC(=O)c3cccc(F)c3)cc12	GLP1R cytotox inconclusive, GLP1R inv ag 11µM (no result: RORgamma inh, VP16 counter, GLP-1R agonist)
Cc1oc2ccc(O)c(CN3CCOCC3)c2c1C(=O)Nc1ccc(C(C)C)cc1	GLP1R inv ag inconclusive (no result: RORgamma inh, VP16 counter, GLP-1R agonist)
CC(C)(C)OC(=O)N1CCCC1C(=O)NC1COC2CC(n3ccc(=O)[nH]c3=O)OC12 (configuration not stated)	none (no result: GLP1R cytotox, GLP1R inv ag, GLP-1R agonist)
COC(=O)Cn1c(CCS(=O)(=O)c2ccc(C)cc2)nc2ccccc21	none
Cc1ccccc1C(=O)NNC(=S)NC(=O)c1ccccc1	RORgamma inh 0.79µM, VP16 counter 2.8µM
O=C(Nc1cccc(-c2csc(Nc3ccccc3)n2)c1)c1ccccc1	GLP1R inv ag 8.9µM
COc1cccc(CNC2CCCC2)c1	GLP1R inv ag inconclusive
Cc1cc(C(=O)N[C@H](c2ccccc2)[C@@]2(C)C[C@@H]2[C@@H](C)C(=O)Nc2ccc3ccccc3c2)n(C)n1	GLP1R inv ag 10µM, RORgamma inh inconclusive
Cc1cc(Cl)n2nc(C)c(-c3ccc(Cl)cc3)c2n1	RORgamma inh inconclusive
COC(=O)c1c(C)[nH]c(C(=O)/C=C/c2cccc(Cl)c2)c1C	GLP1R cytotox inconclusive, RORgamma inh 8.9µM, VP16 counter inconclusive
Nc1ncn(C(=S)Nc2ccccc2)n1	GLP1R cytotox 4.5µM, GLP1R inv ag inconclusive (no result: RORgamma inh, VP16 counter)
O=C(/C=C/c1ccc(OC(F)F)cc1)OCC(=O)N1CCN(C(=O)c2ccco2)CC1	none
CCCCOc1ccc(/C=N/NC(=O)c2csc(C)c2C)cc1	GLP1R inv ag inconclusive, RORgamma inh 11µM, VP16 counter inconclusive
CC(C)CCNC(=O)c1onc(CSc2ccc(Cl)cc2)c1C(=O)NCCC(C)C	GLP1R inv ag 10µM
Cc1c(Cl)cccc1NC(=S)NCCc1ccc(S(N)(=O)=O)cc1	none
O=c1c2cc3c(cc2[nH]c(=S)n1C1CCN(Cc2ccccc2)CC1)OCO3	RORgamma inh 5µM, VP16 counter 3.5µM
COc1ccc2c(c1OC)C(Cc1ccccc1)N1CCc3cc4c(cc3C1=C2)OCO4 (configuration not stated)	RORgamma inh inconclusive, VP16 counter 14µM (no result: GLP1R cytotox, GLP1R inv ag, GLP-1R agonist)
CCOc1cc2[nH]c(=S)n(C3CCN(Cc4ccccc4)CC3)c(=O)c2cc1OCC	RORgamma inh inconclusive, VP16 counter inconclusive
CCOc1ccccc1NC(=O)c1ccc2c(Cl)c3c(nc2c1)CCCC3	none (no result: RORgamma inh, VP16 counter)

Source: PubChem (National Center for Advancing Translational Sciences (NCATS))
